What was measured:
[1] = test system: P. falciparum NF54-pfs16-GFP early (I-III) stage gametocytes; experiment: relative % inhibition of viable gametocyte number; higher = more gametocytocidal; details: stage: early (I-III) gametocyte, incubation 72 h
Procedure, shortened: (§1)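 Magnet-isolated NF54 pfs16-GFP gametocytes at early (I/IIa, day 2) or late (day 8) stage were exposed to compound at 5 or 0.5 µM for 72 h at 37°C, 5% CO2, 5% O2, at 10% parasitaemia and 0.1% haematocrit. Elongated GFP objects with MitoTracker Red signal above cut-off were counted as viable by confocal imaging. Relative inhibition was normalised to in-plate vehicle and positive-control wells.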

[2] = test system: P. falciparum NF54-pfs16-GFP late (IV-V) stage gametocytes; experiment: as above; details: stage: late (IV-V) gametocyte, incubation 72 h
Procedure, shortened: as §1

Compound	relative % inhibition ([1]; 0.5 µM) [%]	relative % inhibition ([1]; 5 µM) [%]	relative % inhibition ([2]; 0.5 µM) [%]	relative % inhibition ([2]; 5 µM) [%]
Cc1ccc(Cl)cc1N1CCN(CCCNC(=O)C2CCN(c3nc4ccccc4[nH]3)CC2)CC1	20	66	28.3	-3.06
Cc1ccc(NC(=O)Nc2cccc(Cl)c2)cc1F	11	28.9	-16	21.8
CCOc1ccc2nc(C)cc(Nc3ccc(Br)cc3)c2c1	38.4	58.5	14.7	57.1
CCC(=O)Nc1nnc(Cc2ccc(OC)c(OC)c2)s1	16.8	4.14	0.759	6.51
COc1cccc(C(=O)Nc2ccc(-c3nc4ccccc4[nH]3)cc2)c1	12.4	-15.3	20	-5.77
CCOc1c(Cl)cc(CNCC(O)c2ccccc2)cc1OC (stereo not drawn)	-19.6	13.9	36.5	57.1
Cc1cc(Nc2ccc(OCc3ccccc3)cc2)nc2cc(O)ccc12	12.6	95.1	35.1	78.3
COc1ccc(-c2cc3c(SCC(=O)Nc4cc(C(F)(F)F)ccc4Cl)nccn3n2)cc1	14.5	-14.1	-14.3	3.88
Nc1ccc(-c2nc3cc(Oc4ccc(Oc5ccc6[nH]c(-c7ccc(N)cc7)nc6c5)cc4)ccc3[nH]2)cc1	13.7	98	13.4	32.9
CCN(Cc1ccccc1)C1CCN(Cc2cc(Br)ccc2O)CC1	27.8	99	35.1	68.6
COc1ccc(CCNC(=O)c2cc(S(=O)(=O)N3CC(C)CC(C)C3)ccc2Sc2ccc(F)cc2)cc1OC (stereo not drawn)	10.1	-11.3	17.9	20.1
CC(C)=CCN1CCC(C(=O)Nc2ccc(-c3nc4ccccc4[nH]3)cc2)CC1	3.42	74.1	16.4	-15.7
Cc1nc2ccccc2c(O)c1CC=C(Cl)Cl	4.23	3.33	33.4	49.4
CCOC(=O)c1cn(CC)c2cc(N(C)CCc3ccc(OC)c(OC)c3)c(F)cc2c1=O	38.6	51.6	72.3	97.7
O=C(CSc1nccn2nc(-c3ccccc3)cc12)Nc1cc(C(F)(F)F)ccc1Cl	3.61	-9.64	15.1	-0.775
COc1ccc(C=C2SC(Nc3ccccc3)=NC2=O)cc1	11.7	17.7	47.2	61.6
CC(C)(C)c1ccc(O)c(CNC2CCCCC2)c1	89.9	90.6	61.1	81
COc1ccc(C=C2SC(Nc3ccc(F)cc3)=NC2=O)c(OC)c1	2.18	8.91	24.9	87.9
Cc1ccc(-c2cc(C(=O)Nc3ccc(S(=O)(=O)N4CCCCC4)cc3)[nH]n2)c(O)c1	18	51	-1.52	2.43
Cc1cc(=O)oc2c1ccc1oc(C(=O)c3ccccc3)c(C)c12	8.22	5.4	17.2	-4.53
Cc1ccc(Nc2nc(N)c3ccccc3n2)cc1Cl	-26.6	24.5	22.5	38.4
COc1ccc(C(=O)NC(c2ccc(Cl)cc2Cl)c2cc(Cl)c3cccnc3c2O)cc1 (stereo not drawn)	42.5	107	50.9	98.7
COc1ccc2sc(N(Cc3cccnc3)C(=O)c3ccc(C#N)cc3)nc2c1	9.23	7.65	-14.5	8.48

Compound	relative % inhibition ([1]; 0.5 µM) [%]	relative % inhibition ([1]; 5 µM) [%]	relative % inhibition ([2]; 0.5 µM) [%]	relative % inhibition ([2]; 5 µM) [%]
O=C(NC1CCCC1)c1ccc(N2CCC(NCc3cccc(C(F)(F)F)c3)CC2)cc1	2.61	22.8	6.99	44.5
CCCc1c(C)nc2ccc(Br)cc2c1O	4.64	-4.44	25.1	59.8
Cc1cc(Nc2ccc(C)c(Cl)c2)n2nc(C(F)(F)F)nc2n1	-5.05	-8.28	13.1	-2.09
CCOc1ccc(N2C(N)=NC(N)=NC2(C)C)cc1	3.66	-20.1	-17.5	-10.7
Cc1cc(NC(=O)c2cccc(C(F)(F)F)c2)n(-c2nc(-c3ccc4c(c3)OCO4)cs2)n1	-23.4	-25.9	18.8	10.5
Clc1ccc2[nH]c3c(NCCCN4CCOCC4)ncnc3c2c1	61.4	97.5	12.4	17.7
OC(Cn1nnc2ccccc21)Cn1c2ccc(Br)cc2c2cc(Br)ccc21 (stereo not drawn)	5.28	83.6	18.2	43.4
CCN(CC)S(=O)(=O)c1ccc(-c2csc(Nc3ccc(C)c(C)c3)n2)cc1	28	31.5	42.2	42.2
Cc1cc(C)c2nc(N3CCC(C(=O)NCCCN4CCC(N5CCCCC5)CC4)CC3)sc2c1	8.57	90.7	-24.9	44.2
CCCCc1c(CCC)c(=N)c2ccccc2n1C	16.2	-5.38	18.3	-17.8
COc1cccc(-c2nn(C)c3sc(C(=O)NCCN4CCN(c5ccccc5F)CC4)cc23)c1	12.4	82.5	16.7	4.42
CC(C)(C)c1ccc(C2CC3=Nc4ccccc4N(C(=O)c4ccccc4Cl)C(c4ccc(F)cc4)C3=C(O)C2)cc1 (stereo not drawn)	20	80.4	60.8	89.9
COc1ccc(Nc2cc(C)nc(NCc3ccccc3)n2)cc1	-3.8	26.6	-3.1	36
Cc1ccccc1OCCSc1nc2ccc(NC(=O)c3cccs3)cc2s1	11.4	19.4	18.1	35.8
Cc1cc(NC(=O)C2c3ccccc3C(=O)N(CC(C)C)C2c2cccs2)no1 (stereo not drawn)	37.5	90.8	31.5	36.1
CCOc1ccccc1NC(=O)CN1CCN(C(=O)c2ccco2)CC1	11.3	9	-18.2	-2.45
Cc1ccc(C(=O)c2oc3ccc4c(C)cc(=O)oc4c3c2C)cc1	8.47	-0.0271	0.817	12
CCCN(CCC)CC(O)COc1ccccc1C(=O)Nc1ccccc1 (stereo not drawn)	22.5	101	34.9	65.1
CCCCNCC(O)(c1ccc(Cl)cc1)c1ccc(Cl)cc1	10.1	88.5	12.2	44
Cc1ccc(C)c(Cn2c(N3CCC(C(=O)NCc4cccs4)CC3)nc3ccccc32)c1	13.8	39.4	6.18	31.6
COc1ccc(-c2nonc2NC(=O)c2cccc(Cl)c2)cc1OC	31.7	-10.8	-17.2	-2.96
Fc1ccc2[nH]c3c(NCCCN4CCOCC4)ncnc3c2c1	18.8	97.3	-16.8	22.9
C[n+]1c2ccccc2nc2ccc(NCCO)cc21	6.83	0.402	13.2	4.26

Compound	relative % inhibition ([1]; 0.5 µM) [%]	relative % inhibition ([1]; 5 µM) [%]	relative % inhibition ([2]; 0.5 µM) [%]	relative % inhibition ([2]; 5 µM) [%]
COc1cc2c(cc1OC)C1=NNC(=O)C1=NC(C)(C)C2	71.5	88.6	100	98.5
CCOc1ccccc1CNC(=O)C1c2ccccc2C(=O)N(CC(C)C)C1c1cccs1 (stereo not drawn)	6.2	54.1	-4.49	-12.6
COc1ccc(Nc2nc(NCc3ccccc3)c3ccccc3n2)cc1	84.8	98.1	81.6	107
c1ccc(Cn2c(N=Nc3c(Nc4ccccc4)ccc4ccccc34)nc3ccccc32)cc1	62.1	106	102	100
CCn1nc(-c2ccc(C(=O)OC)cc2)nc2c(=O)n(C)c(=O)nc1-2	18.4	36.1	68	76.7
CCN(CC)CCNc1ncnc2c1[nH]c1ccc(Cl)cc12	14.5	79.1	2.71	24.8
Cc1ccc2cc3c(N)c4c(C)ccc(C)c4nc3nc2c1	4.09	91	8.68	50.1
CCOC(=O)c1cnc2ccc(OC)cc2c1Nc1ccc(N2CCN(C)CC2)cc1	53	24.4	11.9	19.4
Cc1cc(C=C2SC(=Nc3ccccc3)N(C3CCCC3)C2=O)c(C)n1-c1ccc(Cl)cc1	15	2.67	-2.31	31.2
COc1ccc(-c2nc3cc(Cc4ccc5[nH]c(-c6ccc(OC)cc6)nc5c4)ccc3[nH]2)cc1	48.1	100	17.1	103
Cc1ccc(S(=O)(=O)c2c(COC(=O)c3cccc(C)c3)c(-c3ccccc3)nn2C)cc1	-3.57	37.5	18.5	20.4
O=C1CC(O)(C(F)(F)C(F)(F)F)Oc2ccccc21 (stereo not drawn)	0.889	0.745	-15.1	4.41
Cc1[nH]c(-c2ccc(F)cc2)cc1C(=O)NC1CCN(Cc2ccccc2)CC1	14.7	75.3	6.29	15.4
COc1ccc(C(O)(CCC(C)C)C(CN2CCOCC2)c2ccc(Cl)cc2)cc1 (stereo not drawn)	6.71	94.3	12.1	25
CCOC(=O)c1c(C)n(-c2ccccc2)c2ccc(OC(=O)c3cc(OC)c(OC)c(OC)c3)cc12	17.7	-2.44	-15.1	-2.38
CCC(C)NCC(O)(c1ccc(Cl)cc1)c1ccc(Cl)cc1 (stereo not drawn)	16.2	102	27.1	58.3
c1ccc(CNc2nc(Nc3ccccc3)nc3ccccc23)cc1	65.9	97	57.9	86.1
O=C(Nc1ccc(F)c(Cl)c1)Nc1ccc(Cl)c(Cl)c1	6.15	98.2	18.8	30.3
Cc1sc2ncnc(Sc3nc4ccccc4[nH]3)c2c1C	89.7	91.1	30.6	94.5
COc1ccc(C2NCCc3c2[nH]c2ccccc32)cc1CN1CCN(c2ccc(F)cc2)CC1 (stereo not drawn)	18.2	90	8.16	58
Cc1cc(N2CCN(C3CCCC3)CC2)n2c(nc3ccccc32)c1C#N	-10.1	-15.8	11.3	6.77

— the supplement of paper PMC3842684
